# Reference: the supplement of paper PMC10849652
# The full data set covers some 8,800 targets. This sample favours those with a hit. About 0.5% of all pairs of compound and target were hits. Values without a mark were called inactive.
# Experiments:
# Assay in all cases: log2 fold change, soluble protein after heating vs DMSO (PISA); higher = thermal stabilisation; K562 lysate, 10 uM; active = over 0.2 and 3.5 SD of the protein, either way, in both replicates (recomputed)
# ibrutinib = compound: C=CC(=O)N1CCC[C@@H](n2nc(-c3ccc(Oc4ccccc4)cc3)c3c(N)ncnc32)C1 [ibrutinib]
# Procedure, shortened: (§1)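 Quantification was by TMTpro 16plex LC-MS/MS with equalised channel sums, applied to the supernatant after 21,000xg for 90 min. Samples were crude K562 extract at 1 mg/mL protein in PBS pH 7.4 with 1 mM MgCl2, treated with 10 μM compound for 30 min, heated for 3 min across 48°C-58°C, pooled and brought to 0.5% NP-40 at 4°C. Values are log-two fold changes in thermal stability relative to solvent controls, from duplicates.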
# [1] = compound: CC(=O)c1cnc2ccc(-c3cc(Cl)c(O)c(Cl)c3)nc2c1N[C@H]1CC[C@H](CN(C)C)CC1
# Procedure, shortened: as §1
# ralimetinib = compound: CC(C)(C)Cn1c(N)nc2ccc(-c3[nH]c(C(C)(C)C)nc3-c3ccc(F)cc3)nc21 [ralimetinib]
# Procedure, shortened: as §1
# [2] = compound: CC(C)(O)CC(=O)NCCn1ccc2ncnc(Nc3ccc(Oc4cccc(C(F)(F)F)c4)c(Cl)c3)c21
# Procedure, shortened: as §1
# [3] = compound: CC(C)C1=C2N=C(C=C(N2N=C1)NCC3=CC=CC=C3)NCCCCCCN
# Procedure, shortened: as §1
# [4] = compound: CC1=C(C(CC(=O)N1)C2=CC=C(C=C2)C(F)(F)F)C(=O)NC3=C(C=C4C(=C3)C=NN4)F
# Procedure, shortened: as §1
# [5] = compound: CC1=C(C2=C(C=C1)C(=O)C3=CC=CC=C3N2CCCN)C
# Procedure, shortened: as §1
# [6] = compound: CC1=C(C=C(C=C1)NC(=O)C2=CC(=CC=C2)C(C)(C)C#N)NC3=CC4=C(C=C3)N=CN(C4=O)C
# Procedure, shortened: as §1
# [7] = compound: CC1=C(C=C(C=C1)NC(=O)C2=CC(=CC=C2)N(C)C)NC(=O)C3=CC=C(C=C3)O
# Procedure, shortened: as §1
# [8] = compound: CC1=CC=C(C=C1)SC2=C3C=C(SC3=CN=C2)C(=O)N
# Procedure, shortened: as §1
# Chain of UniProt Q9BYG3 (Q9BYG3 whole entry, looked up): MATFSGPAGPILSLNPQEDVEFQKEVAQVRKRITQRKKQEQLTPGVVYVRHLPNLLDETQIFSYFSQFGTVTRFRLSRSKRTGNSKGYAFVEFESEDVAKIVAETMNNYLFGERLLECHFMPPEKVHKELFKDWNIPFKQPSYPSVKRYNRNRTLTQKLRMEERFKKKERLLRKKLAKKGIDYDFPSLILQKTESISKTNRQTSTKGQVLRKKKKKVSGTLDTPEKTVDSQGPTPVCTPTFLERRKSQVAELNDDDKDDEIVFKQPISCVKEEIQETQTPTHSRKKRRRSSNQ
# Chain of UniProt P00480 (P00480 whole entry, looked up): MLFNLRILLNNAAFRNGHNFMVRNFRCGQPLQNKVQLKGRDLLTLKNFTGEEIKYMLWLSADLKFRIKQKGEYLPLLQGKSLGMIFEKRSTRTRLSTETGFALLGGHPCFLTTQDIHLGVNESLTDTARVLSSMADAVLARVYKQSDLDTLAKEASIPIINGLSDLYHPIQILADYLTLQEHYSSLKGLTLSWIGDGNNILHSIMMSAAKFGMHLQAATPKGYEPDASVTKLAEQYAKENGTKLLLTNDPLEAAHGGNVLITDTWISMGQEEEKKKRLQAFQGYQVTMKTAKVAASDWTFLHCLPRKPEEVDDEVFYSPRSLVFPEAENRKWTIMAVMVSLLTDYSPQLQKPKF
# Chain of UniProt P18440 (P18440 whole entry, looked up): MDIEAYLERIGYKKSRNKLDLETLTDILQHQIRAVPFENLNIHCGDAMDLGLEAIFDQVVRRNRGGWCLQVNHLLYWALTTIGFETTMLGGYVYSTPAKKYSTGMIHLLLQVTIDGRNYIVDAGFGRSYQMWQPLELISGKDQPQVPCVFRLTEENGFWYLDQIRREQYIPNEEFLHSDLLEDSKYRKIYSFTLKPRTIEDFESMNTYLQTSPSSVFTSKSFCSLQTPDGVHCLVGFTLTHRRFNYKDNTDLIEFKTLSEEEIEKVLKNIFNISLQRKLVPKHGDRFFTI
# Chain of UniProt O60313 (O60313 whole entry, looked up): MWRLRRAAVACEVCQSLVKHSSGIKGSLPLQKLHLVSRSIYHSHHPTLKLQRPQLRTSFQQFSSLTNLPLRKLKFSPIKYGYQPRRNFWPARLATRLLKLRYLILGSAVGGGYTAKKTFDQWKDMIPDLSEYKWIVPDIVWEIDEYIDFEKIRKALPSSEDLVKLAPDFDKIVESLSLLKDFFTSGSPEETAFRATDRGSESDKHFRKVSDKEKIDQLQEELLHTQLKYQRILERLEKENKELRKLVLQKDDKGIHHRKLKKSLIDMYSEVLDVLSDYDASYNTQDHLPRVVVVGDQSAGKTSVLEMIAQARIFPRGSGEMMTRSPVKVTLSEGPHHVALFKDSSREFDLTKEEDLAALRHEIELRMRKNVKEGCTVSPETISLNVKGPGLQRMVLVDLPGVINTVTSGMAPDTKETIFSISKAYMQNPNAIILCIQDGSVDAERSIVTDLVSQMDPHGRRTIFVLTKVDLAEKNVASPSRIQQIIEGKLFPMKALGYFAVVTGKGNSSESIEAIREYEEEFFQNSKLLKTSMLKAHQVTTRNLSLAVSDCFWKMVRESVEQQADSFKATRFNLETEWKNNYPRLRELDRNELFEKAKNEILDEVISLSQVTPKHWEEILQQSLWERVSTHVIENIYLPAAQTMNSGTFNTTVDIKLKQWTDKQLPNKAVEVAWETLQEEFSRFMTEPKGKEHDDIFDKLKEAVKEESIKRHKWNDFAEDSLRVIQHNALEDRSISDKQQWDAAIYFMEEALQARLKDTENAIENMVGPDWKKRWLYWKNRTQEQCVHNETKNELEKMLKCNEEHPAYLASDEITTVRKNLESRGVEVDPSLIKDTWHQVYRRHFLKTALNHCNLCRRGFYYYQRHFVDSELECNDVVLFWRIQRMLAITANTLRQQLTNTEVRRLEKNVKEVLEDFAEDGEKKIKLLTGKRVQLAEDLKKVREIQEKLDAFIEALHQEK
# Chain of UniProt Q15653 (Q15653 whole entry, looked up): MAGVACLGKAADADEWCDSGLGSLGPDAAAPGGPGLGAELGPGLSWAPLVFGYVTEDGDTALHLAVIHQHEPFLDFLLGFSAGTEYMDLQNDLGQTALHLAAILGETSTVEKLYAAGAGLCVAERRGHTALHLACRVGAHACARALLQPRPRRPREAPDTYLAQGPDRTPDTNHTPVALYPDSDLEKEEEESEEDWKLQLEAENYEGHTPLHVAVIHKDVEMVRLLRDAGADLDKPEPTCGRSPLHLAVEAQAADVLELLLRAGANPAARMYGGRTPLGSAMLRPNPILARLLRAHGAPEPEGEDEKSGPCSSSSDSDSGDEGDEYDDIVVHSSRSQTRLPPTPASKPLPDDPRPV
# Chain of UniProt Q9UBD5 (Q9UBD5 whole entry, looked up): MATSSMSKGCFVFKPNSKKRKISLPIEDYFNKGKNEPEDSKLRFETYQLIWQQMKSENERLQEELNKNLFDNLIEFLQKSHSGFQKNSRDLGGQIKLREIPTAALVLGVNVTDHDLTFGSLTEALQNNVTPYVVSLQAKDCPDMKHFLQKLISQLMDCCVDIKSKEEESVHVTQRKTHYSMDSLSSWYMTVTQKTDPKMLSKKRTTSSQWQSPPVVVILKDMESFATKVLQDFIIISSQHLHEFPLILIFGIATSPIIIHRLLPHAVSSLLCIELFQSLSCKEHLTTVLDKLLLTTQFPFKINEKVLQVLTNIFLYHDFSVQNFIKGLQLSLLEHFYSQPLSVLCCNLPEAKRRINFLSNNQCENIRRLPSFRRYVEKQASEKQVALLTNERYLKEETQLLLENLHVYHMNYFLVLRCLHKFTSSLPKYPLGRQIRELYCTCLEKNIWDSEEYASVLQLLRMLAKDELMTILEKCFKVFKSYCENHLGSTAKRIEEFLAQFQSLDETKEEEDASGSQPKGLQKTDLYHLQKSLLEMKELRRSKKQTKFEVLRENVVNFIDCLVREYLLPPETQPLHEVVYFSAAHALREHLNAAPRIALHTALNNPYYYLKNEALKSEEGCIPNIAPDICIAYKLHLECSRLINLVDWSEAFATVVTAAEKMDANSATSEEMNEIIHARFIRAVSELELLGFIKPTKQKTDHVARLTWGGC
# Chain of UniProt P03886 (P03886 whole entry, looked up): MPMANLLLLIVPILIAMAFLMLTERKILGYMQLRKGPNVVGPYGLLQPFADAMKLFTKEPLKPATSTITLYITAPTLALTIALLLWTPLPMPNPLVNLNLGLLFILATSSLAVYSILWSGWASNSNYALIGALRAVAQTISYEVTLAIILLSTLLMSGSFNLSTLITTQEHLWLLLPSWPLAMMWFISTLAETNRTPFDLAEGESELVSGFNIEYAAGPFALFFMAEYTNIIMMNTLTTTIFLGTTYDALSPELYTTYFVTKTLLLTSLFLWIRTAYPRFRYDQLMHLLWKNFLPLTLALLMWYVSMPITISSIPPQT
# Chain of UniProt Q15102 (Q15102 whole entry, looked up): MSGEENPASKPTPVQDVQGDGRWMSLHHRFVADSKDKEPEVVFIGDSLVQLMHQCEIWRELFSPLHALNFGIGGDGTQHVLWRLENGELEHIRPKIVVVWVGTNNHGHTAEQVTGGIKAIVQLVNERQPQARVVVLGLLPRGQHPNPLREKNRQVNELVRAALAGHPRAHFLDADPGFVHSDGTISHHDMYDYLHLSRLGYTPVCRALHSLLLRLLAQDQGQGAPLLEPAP
# Chain of UniProt P00156 (P00156 whole entry, looked up): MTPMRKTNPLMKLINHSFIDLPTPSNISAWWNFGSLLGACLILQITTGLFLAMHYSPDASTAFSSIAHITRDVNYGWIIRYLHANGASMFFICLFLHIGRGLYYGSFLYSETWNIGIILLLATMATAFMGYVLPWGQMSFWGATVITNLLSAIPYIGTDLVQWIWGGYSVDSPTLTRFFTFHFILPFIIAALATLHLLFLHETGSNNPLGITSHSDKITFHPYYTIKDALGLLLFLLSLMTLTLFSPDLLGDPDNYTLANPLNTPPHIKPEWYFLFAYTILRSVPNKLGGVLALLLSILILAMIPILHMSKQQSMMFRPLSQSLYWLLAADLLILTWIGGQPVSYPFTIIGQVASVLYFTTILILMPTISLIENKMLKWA
# Chain of UniProt Q969R2 (Q969R2 whole entry, looked up): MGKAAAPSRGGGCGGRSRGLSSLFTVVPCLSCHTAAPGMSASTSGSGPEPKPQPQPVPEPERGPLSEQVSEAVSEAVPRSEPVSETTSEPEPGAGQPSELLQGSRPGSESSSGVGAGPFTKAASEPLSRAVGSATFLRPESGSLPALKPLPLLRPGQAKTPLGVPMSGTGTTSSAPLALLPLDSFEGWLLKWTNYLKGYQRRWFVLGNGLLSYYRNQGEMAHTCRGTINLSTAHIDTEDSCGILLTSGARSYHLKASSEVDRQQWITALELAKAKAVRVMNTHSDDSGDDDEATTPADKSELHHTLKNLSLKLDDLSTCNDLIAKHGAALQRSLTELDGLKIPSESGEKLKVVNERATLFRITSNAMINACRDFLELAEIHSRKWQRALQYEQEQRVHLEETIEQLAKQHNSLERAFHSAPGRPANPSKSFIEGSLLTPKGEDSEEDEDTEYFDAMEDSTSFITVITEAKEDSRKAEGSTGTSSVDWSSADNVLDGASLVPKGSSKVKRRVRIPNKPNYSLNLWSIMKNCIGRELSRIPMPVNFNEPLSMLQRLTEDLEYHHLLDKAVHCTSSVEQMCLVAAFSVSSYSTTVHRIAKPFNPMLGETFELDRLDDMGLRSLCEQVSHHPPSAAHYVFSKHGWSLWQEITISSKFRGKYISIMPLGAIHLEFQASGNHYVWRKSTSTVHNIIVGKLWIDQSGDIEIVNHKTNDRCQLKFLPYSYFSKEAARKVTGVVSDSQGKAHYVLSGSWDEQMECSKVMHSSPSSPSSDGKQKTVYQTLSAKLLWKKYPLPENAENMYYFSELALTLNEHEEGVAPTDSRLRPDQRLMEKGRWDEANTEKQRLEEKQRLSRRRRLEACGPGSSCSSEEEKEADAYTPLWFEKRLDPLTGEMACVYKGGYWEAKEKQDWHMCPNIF
# Chain of UniProt Q9Y530 (Q9Y530 whole entry, looked up): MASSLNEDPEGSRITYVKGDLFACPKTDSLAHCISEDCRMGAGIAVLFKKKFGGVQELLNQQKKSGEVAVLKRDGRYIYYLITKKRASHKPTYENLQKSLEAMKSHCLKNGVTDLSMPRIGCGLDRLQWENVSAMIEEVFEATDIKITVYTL
Target,log2 fold change (ibrutinib),log2 fold change [1],log2 fold change (ralimetinib),log2 fold change [2],log2 fold change [3],log2 fold change [4],log2 fold change [5],log2 fold change [6],log2 fold change [7],log2 fold change [8]
MT-ND1 (UniProt P03886),0.032,-0.006,0.061,-0.101,-0.052,0.056,-0.007,0.055,-0.005,0.088
ORC3 isoform 2 (UniProt Q9UBD5),-0.034,0.007,0.034,-0.05,0.008,0.048,-0.036,0.003,0.029,-0.012
NUDT4 (UniProt Q9NZJ9),0.091,0.022,0.074,0.067,-0.012,0.017,0.003,-0.105,-0.014,0.058
NSUN2 (UniProt Q08J23),0.014,0.011,0.023,0.015,0.006,0.008,0.006,-0.035,0.033,0.017
NUDT4 isoform 2 (UniProt Q9NZJ9),-0.006,0.002,0.035,-0.044,-0.006,0.016,-0.054,0.034,0.024,-0.024
MRPL58 (UniProt Q14197),0.025,0.032,-0.022,0.006,-0.013,0.089,-0.034,-0.035,0.032,0.053
OSBPL3 isoform 2 (UniProt Q9H4L5),0.031,-0.007,0.019,0.004,-0.033,0.018,0.02,0.015,0.057,-0.016
PAK4 (UniProt O96013),0.049,0.372,-0.016,-0.001,-0.102,0.023,-0.087,-0.064,-0.012,0.034
MTHFD1L (UniProt B7ZM99),-0.034,-0.014,0.004,0.011,-0.007,-0.005,-0.006,0.033,0.02,-0.023
MSH2 (UniProt P43246),-0.009,-0.01,0.019,0.02,0.019,-0.012,-0.014,0,0.037,0.019
NIFK (UniProt Q9BYG3),0.02,-0.039,0.022,0.002,-0.001,0.016,-0.035,-0.005,0.016,0.032
NNMT (UniProt P40261),-0.026,-0.037,0.011,-0.019,-0.05,-0.053,0.026,0.06,0.016,-0.034
NFKBIB (UniProt Q15653),-0.034,-0.037,0.048,-0.008,-0.029,-0.012,0,0.033,0.06,-0.037
NCAPH2 (UniProt Q6IBW4),-0.033,-0.01,0.066,-0.091,0.028,-0.017,0,0.01,0.055,0.011
OSBP2 (UniProt Q969R2),0,0.077,0.036,-0.103,-0.223,-0.006,0.023,0.051,-0.011,0
MYO9A isoform 4 (UniProt B2RTY4),-0.057,0.016,0.022,0.068,0.03,-0.031,-0.142,-0.037,0.043,-0.005
NAT1 (UniProt P18440),-0.089,-0.039,0.062,0.019,-0.035,-0.001,-0.048,0.034,0.009,0.052
MRPL51 (UniProt Q4U2R6),0.02,-0.005,0.048,0.011,-0.038,0.066,0.006,-0.062,0.051,0.017
NFIC (UniProt P08651),-0.019,0.014,0.009,-0.058,0.235,-0.038,-0.044,0.049,0.04,-0.082
PAFAH1B3 (UniProt Q15102),0.073,-0.004,0.003,-0.01,0.015,-0.026,0.014,-0.002,0.02,0.006
MT-CYB (UniProt P00156),0.133,-0.055,0.001,-0.064,-0.094,0.03,-0.107,0.039,-0.093,0.198
NEK9 (UniProt Q8TD19),0.005,0.027,0.055,0,0.01,0.006,-0.01,0.012,0.009,0.016
NOC2L (UniProt Q9Y3T9),-0.047,0.015,0.047,-0.005,0.026,0.014,-0.074,-0.02,0.021,0.014
OARD1 (UniProt Q9Y530),-0.013,0.003,0.003,0.002,-0.01,-0.027,-0.046,0.032,0.035,0.011
NCOR2 (UniProt C9J0Q5),-0.002,-0.001,-0.026,-0.056,-0.034,0.046,0.022,-0.064,-0.014,-0.04
OTUD7B (UniProt Q6GQQ9),-0.008,0.004,0.026,0.005,-0.034,-0.011,-0.019,0.239 (active),0,0.047
OPA1 isoform 2 (UniProt O60313),-0.001,0.006,-0.004,-0.036,-0.035,0.031,0.026,0.024,0.046,0.02
OGFOD2 (UniProt Q6N063),0.002,0.023,-0.012,-0.018,-0.125,-0.023,0.025,-0.04,-0.029,-0.023
OTC (UniProt P00480),-0.089,0.001,0.065,-0.18,0.017,-0.055,0.065,0.156,-0.034,-0.004
PARG (UniProt Q86W56),0.013,0.01,0.017,-0.011,-0.025,-0.017,-0.028,0.021,0.061,0.005
